About 2,100 (0.66%) of roughly 320,000 compounds were called active. Inconclusive results (about 53%) are left out. This is one part of a sample in which actives are shown more often than they occur. Calls come from the whole dose curve; as a rule, active = well fitted inhibition curve with a large enough effect in the signal ratio, with a control signal flat (not every such curve was filed as active); inconclusive = small, poorly fitted or top-dose-only effect, or effect the other way, or a change in a side signal; inactive = flat fitted curve, though single readings scatter; the % refers to the signal ratio.
Assay: qHTS Assay for Lipid Storage Modulators in Drosophila S3 Cells;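 for cell number change: cells counted by Cell Tracker Red CMTPX staining in the red channel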; for lipid storage change, negative = inhibition: % is set by controls: 0 for no effect and ±100 for the full control effect
Settings: BODIPY lipid droplet fluorescence, 18-24 h, cells fed with added oleic acid; cell number change: measured here: cell count max response; series mostly up to 46.1 µM; lipid storage change, negative = inhibition: at the top concentration
Procedure, shortened: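 Drosophila S3 cells loaded with oleic acid (400 uM, as added) and compounds at several concentrations; lipid droplets imaged by 488-nm laser-scanning cytometry, 500–530 nm intensity and object ratio to cell channel. Percent activity normalized to 20 uM Triacsin C.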
Potency is the fitted concentration of half-maximal effect.

| Structure (SMILES) | lipid storage change, negative = inhibition | cell number change [%] | Potency | outcome |
| --- | --- | --- | --- | --- |
| COc1cc(CNCCSc2nnnn2C)cc(Br)c1OCc1ccccc1 | 7.07% (inactive) | -4.04 |  |  |
| O=C(c1ccc(C(F)(F)F)cc1)N1CCN(S(=O)(=O)c2ccc3c(c2)OCCCO3)CC1 | 16.3% (inactive) | 3.78 |  |  |
| CC(C)CC(OC(=O)c1nsc(Cl)c1Cl)C(=O)NCc1cccs1 (stereo unspecified) |  | -3.42 |  | inactive |
| CCN(CC(=O)Nc1ccccc1C(F)(F)F)C(=O)c1ccc(=O)n(Cc2ccccc2)n1 | 7.12% (inactive) | 22.5 |  |  |
| CS(=O)(=O)c1ccc(C(=O)NCc2ccc(F)cc2)cc1 | 1.05% (inactive) | 23 |  |  |
| COc1ccc(C2CC(=O)c3sc(NC(C)=O)nc3C2)cc1 (stereo unspecified) | -1.03% (inactive) | 20.9 |  |  |
| CN(CCc1ccccn1)Cc1ccc(Cl)cc1 | -4.59% (inactive) | 7.49 |  |  |
| O=C(Cc1cccc(F)c1)N1CCCC(CO)(Cc2ccc(F)cc2F)C1 (stereo unspecified) | 18.2% (inactive) | 17.6 |  |  |
| Cc1cc(C)n(-c2nnc(C)n2/N=C/c2ccc(O)cc2)n1 | 11.6% (inactive) | -6.41 |  |  |
| CN(CCOc1ccccc1Cl)Cc1ccccc1 |  | -8.5 | 23.1 µM (active) |  |
| COc1ccc(CC(=O)OCC(=O)Nc2ccc3c(c2)OCCO3)cc1OC | 3.05% (inactive) | 3.44 |  |  |
| O=C(NC(NC(=S)Nc1c(Cl)cccc1Cl)C(Cl)(Cl)Cl)c1cccc([N+](=O)[O-])c1 (stereo unspecified) |  | 18.3 | 3.66 µM (active) |  |
| COc1cccc2oc3cc(C#Cc4ccccn4)ccc3c(=O)c12 |  | -23 | 18.4 µM (active) |  |
| CC(Oc1ccc(Br)cc1)C(=O)Nc1ccc(N2CCOCC2)cc1N1CCOCC1 (stereo unspecified) | 8.89% (inactive) | -0.694 |  |  |
| S=C(NCC1CCCO1)NC1CCCC1 (stereo unspecified) |  |  | 1.3 µM (active) |  |
| CCCC(=O)OCC(=O)c1[nH]c(C)c(C(C)=O)c1C | 4.32% (inactive) | 5.74 |  |  |
| CC(NC(=O)Cc1ccc(S(=O)(=O)N2CCOCC2)s1)c1ccc(Cl)c(Cl)c1 (stereo unspecified) | 4.21% (inactive) | -8.77 |  |  |
| O=C(CN1CCCCCC1)N1c2ccccc2C=Cc2ccccc21 |  | -1.69 | 23.1 µM (active) |  |
| O=C(CN1CCN(c2ccccc2O)CC1)Nc1cc(S(=O)(=O)N2CCCC2)ccc1Cl |  | -12.2 | 0.259 µM (active) |  |
| CCc1ccc(/C=N\n2cnnc2)cc1 | -2.9% (inactive) | 2.5 |  |  |

| Structure (SMILES) | lipid storage change, negative = inhibition | cell number change [%] | Potency | outcome |
| --- | --- | --- | --- | --- |
| CCOc1ccccc1CNC(=O)c1ccc(Sc2ccc(Cl)cc2)c(NC(C)=O)c1 | 22.8% (inactive) | 7.67 |  |  |
| COc1ccc(N=C2CCS(=O)(=O)c3sccc32)cc1 | 18.8% (inactive) |  |  |  |
| O=C(N/C(=C/c1cccnc1)C(=O)N1CCOCC1)c1ccco1 | -0.339% (inactive) | 0.681 |  |  |
| CCCC(C(=O)NCCC(C)C)N(Cc1ccc(OC)cc1)C(=O)c1snc(C(N)=O)c1N (stereo unspecified) | -29.9% (inactive) | -7.72 |  |  |
| CC1CN(C(=O)COC(=O)c2cc(Cl)ccc2Cl)CC(C)O1 (stereo unspecified) | -9.51% (inactive) | -5.44 |  |  |
| CC(C)CC(=O)NC(c1ccccc1)c1c(O)ccc2ccccc12 (stereo unspecified) | 27% (inactive) | -6.8 |  |  |
| CC(C)CNS(=O)(=O)c1ccc(OCC(=O)Nc2ccc3c(c2)OCCO3)cc1 | 22.1% (inactive) |  |  |  |
| CCc1nc2ccccc2n1CCC(=O)O | -5.95% (inactive) | -14.7 |  |  |
| O=C(CCN1C(=O)/C(=C/c2ccco2)SC1=S)Nc1ccc(C(=O)O)c(O)c1 | -2.83% (inactive) | -0.876 |  |  |
| NC(=O)CSc1cn(CCNC(=O)c2cccs2)c2ccccc12 | 11.3% (inactive) | 22.5 |  |  |
| COc1ccc(N(CC(=O)NCc2ccc3c(c2)OCO3)C(=O)c2csnn2)cc1 |  | -14.1 | 1.16 µM (active) |  |
| COC(=O)CNC(c1ccccc1)c1cc(Br)ccc1NC(C)=O (stereo unspecified) | 10.9% (inactive) | 6.76 |  |  |
| CC1(C(=O)NCc2ccccc2)Oc2ccccc2NC1=O (stereo unspecified) |  | -4.11 | 23.1 µM (active) |  |
| CCC(C)C(NC(=O)OCc1ccccc1)C(=O)NC(Cc1ccc(O)cc1)C(=O)OC (stereo unspecified) | 4.97% (inactive) | 15.2 |  |  |
| Cc1nn(S(=O)(=O)N2CCOCC2)c(C)c1Br | -9.45% (inactive) | -1.55 |  |  |
| Cc1c(C)c2ccc(OC(C)C(=O)N3C[C@H]4C[C@@H](C3)c3cccc(=O)n3C4)c(C)c2oc1=O (stereo partly specified) | -2.98% (inactive) | 10.4 |  |  |
| Nc1ccc(-n2nnnc2CN2CCOCC2)cc1 |  | 0.0095 |  | inactive |
| COc1cc(NC(C)=O)ccc1NC(=O)c1cc2ccccc2o1 | 1.23% (inactive) | 11.3 |  |  |
| Cc1cc(C)nc(SCC(=O)c2ccc([N+](=O)[O-])cc2)n1 |  |  |  | inactive |
| COc1ccc2[nH]c(=O)c(CN(Cc3cccnc3)Cc3nnnn3CC3CCCO3)cc2c1 (stereo unspecified) | 10.3% (inactive) | -7.7 |  |  |

| Structure (SMILES) | lipid storage change, negative = inhibition | cell number change [%] | Potency | outcome |
| --- | --- | --- | --- | --- |
| O=C(O)c1ccccc1C(=O)NCCCn1ccnc1 | 6.83% (inactive) | 7.04 |  |  |
| COc1ccc2c(CCNC(N)=S)c[nH]c2c1 | 2.34% (inactive) | 9.98 |  |  |
| c1ccc(CN2CCC(N3CCC(N4CCCCCC4)CC3)CC2)cc1 |  | -20.6 | 0.82 µM (active) |  |
| COCCN(C(=S)Nc1ccccc1OC)C(C)c1cccs1 (stereo unspecified) | 18.6% (inactive) | 10.3 |  |  |
| CN(C)S(=O)(=O)c1ccc2c(c1)Cc1cc(S(=O)(=O)N(C)C)ccc1-2 | -3.2% (inactive) | 7.91 |  |  |
| CC1CN(S(=O)(=O)c2cccc(-c3cn4cccnc4n3)c2)CC(C)O1 (stereo unspecified) | 13.1% (inactive) | -27.2 |  |  |
| COc1ccc(S(=O)(=O)N(C)c2ccc(C(=O)N3CCCC3)cc2)cc1 | 14.8% (inactive) | 18.3 |  |  |
| CN(CC(O)COc1ccc2ccccc2c1)C1CCCCC1 (stereo unspecified) | -12.6% (inactive) | -0.529 |  |  |
| COc1ccc(NC(=O)Nc2nnc(Cc3ccc(F)cc3)s2)cc1 |  | -7.21 |  | inactive |
| COc1ccc(/C(C)=N/NC(=S)NCCc2ccccc2)cc1 |  |  |  | inactive |
| COc1cc(CN2CCN(C(c3ccccc3)c3ccccc3)CC2)cc(OC)c1OC | 21.4% (inactive) | 6.8 |  |  |
| CN=C1S/C(=C\c2ccc(O)c(Br)c2)C(=O)N1C | -10.7% (inactive) | -7.22 |  |  |
| CN(C(=O)COC(=O)c1ccc2c(c1)NC(=O)CS2)C1CCS(=O)(=O)C1 (stereo unspecified) | 7.52% (inactive) | 4.6 |  |  |
| COC(=O)c1cc2c(N)c(C(=O)c3ccccc3)sc2nc1C(OC)OC | 6.49% (inactive) | -8.65 |  |  |
| COc1cc2c(cc1NC(=O)c1ccc(C(C)(C)C)cc1)CCCC2 |  | -19.1 | 16.4 µM (active) |  |
| O=S(=O)(NC1CCCC1)c1ccc(S(=O)(=O)NC2CCCC2)cc1 |  | 5.07 |  | inactive |
| COc1ccccc1N=Nc1c(C)[nH]n(-c2ccccc2)c1=O |  | 0.338 | 14.6 µM (active) |  |
| CS(=O)(=O)c1ccc(N2CCOCC2)c(S(C)(=O)=O)c1 | -24.1% (inactive) | 4.86 |  |  |
